In PubChem BioAssay (NCI):
About 79,000 compounds went through this panel and 15% of them were active in at least one assay; those are over-represented in the sample as a whole. Cut-off read from the data, not from the text of the source: active = growth inhibition above about 70%; inactive = the rest.

Key:
[1] = NCI Yeast Anticancer Drug Screen. Data for the rad50 strain (AID 155);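 note: 0% = growth of vehicle-only cultures of the same strain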; details: S. cerevisiae rad50 strain growth inhibition; at 50.0 µM; active compounds read high
How it was run: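 Cells are treated with compound, grown, and their growth is then scored against vehicle-only cultures of the same repair-deficient yeast strain.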

[2] = NCI Yeast Anticancer Drug Screen. Data for the mec2-1 strain (AID 157); details: S. cerevisiae mec2-1 strain, at 50.0 µM, active compounds read high
How it was run: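 Mutant yeast (mec2-1) grown with compound; growth inhibition relative to vehicle control reported.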

[3] = NCI Yeast Anticancer Drug Screen. Data for the sgs1 mgt1 strain (AID 161);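 note: 0% = growth of cultures given vehicle only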; details: S. cerevisiae sgs1 mgt1 strain, at 50.0 µM, active compounds read high
How it was run: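 Compounds are added to genetically altered yeast, and growth is compared with cultures given vehicle alone to give percent inhibition.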

[4] = NCI Yeast Anticancer Drug Screen. Data for the cln2 rad14 strain (AID 165);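 note: 0% = growth equal to vehicle treated cultures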; details: S. cerevisiae cln2 rad14 strain, at 50.0 µM, active compounds read high
How it was run: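 Readout is yeast growth inhibition versus vehicle-treated controls, using a strain with cln2 and rad14 alterations exposed to compound.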

[5] = NCI Yeast Anticancer Drug Screen. Data for the bub3 strain (AID 167); details: S. cerevisiae bub3 mutant strain, at 50.0 µM, active compounds read high
How it was run: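 Part of a panel of yeast mutants defective in DNA damage repair or cell cycle regulation. Each strain is grown with compound, and inhibition is calculated relative to solvent-treated cultures.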

[6] = NCI Yeast Anticancer Drug Screen. Data for the mlh1 rad18 strain (AID 175); details: S. cerevisiae mlh1 rad18 strain growth inhibition; at 50.0 µM; active compounds read high
How it was run: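 Genetically defined yeast (DNA repair-deficient) exposed to compounds; growth inhibition determined relative to vehicle.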

Measured: growth inhibition

CCCCSCCC(=O)O
inactive: [1] 18.4% | [2] -3.05% | [3] -22.2% | [4] 3.95% | [5] 5.95% | [6] 5.85%

O=C(O)CC(=O)Nc1cc([N+](=O)[O-])ccc1OCc1ccccc1
inactive: [1] -2.95% | [2] 3.6% | [3] -1.1% | [4] -14.7% | [5] 5.7% | [6] 0.85%

O=Nc1ccc(O)cc1Cc1ccccc1
inactive: [1] -10.4% | [2] -5.95% | [3] -19.8% | [4] -5.3% | [5] 5.1% | [6] -1.5%

CCCCS/C=C1\CC2OC(=O)C3(C)CCCC(C)(C1=O)C23 (configuration not stated)
inactive: [1] -1.85% | [2] 15.2% | [3] 8.15% | [4] -3% | [5] 11.5% | [6] 26.6%

CO/[N+]([O-])=C\C(=O)N/C=C/C(=O)O
inactive: [1] 19.1% | [2] 5.85% | [3] 7.3% | [4] 18.7% | [5] 23.6% | [6] 15.2%

CN1CCC(CNc2ccccc2)CC1
inactive: [1] 3.6% | [2] -0.5% | [3] 6.05% | [4] -20.5% | [5] 14.5% | [6] 3.45%

CCCCNC(=O)c1ccc(C(C)C)cc1
inactive: [1] 9.2% | [2] -0.95% | [3] 0.4% | [4] -4.15% | [5] -0.9% | [6] -5.05%

CCCCCC(=O)Nc1cc(S(=O)(=O)O)cc2cc(S(=O)(=O)O)cc(O)c12
inactive: [1] -24.1% | [2] -15.2% | [3] -8.85% | [4] 10.7% | [5] -9.85% | [6] -7.7%

CC1COC(c2ccc(Cl)cc2Cl)O1 (configuration not stated)
inactive: [1] 8.35% | [2] -2.4% | [3] -1.1% | [4] 1.25% | [5] 2.75% | [6] -0.65%

O=C(c1cccc(C(=O)N2CCCC2)n1)N1CCCC1
inactive: [1] -11.4% | [2] -13.2% | [3] -1.7% | [4] -25.6% | [5] -15.5% | [6] -18.8%

Cc1nc(Nc2ccccc2Cl)sc1C(=O)CC(=O)C(N)=O
inactive: [1] 37.1% | [2] 20.9% | [3] 39.4% | [4] 24.1% | [5] 2.7% | [6] 48.6%

CCOC(=O)c1cnc(NCCCCCCNc2ncc(C(=O)OCC)c(=O)[nH]2)[nH]c1=O
inactive: [1] 29.7% | [2] -1.5% | [3] -3.65% | [4] -6.8% | [5] -3.1% | [6] 21.7%

CCCCCCC1NC(=S)N(c2ccccc2)C1=O (configuration not stated)
inactive: [1] -12.1% | [2] 0.5% | [3] 48.5% | [4] -5% | [5] 21.2% | [6] -6.2%

CCCC(O)C(=O)C(CCC)N(CC)CC (configuration not stated)
inactive: [1] 2.5% | [2] -6.85% | [3] 6.65% | [4] 18.7% | [5] 11.1% | [6] -4.9%

ClC(Cl)=C(Cl)C1(Cl)CC1COCc1ccccc1 (configuration not stated)
inactive: [1] 45.5% | [2] -10.1% | [3] -4.05% | [4] 17.9% | [5] -7.85% | [6] -3%

CC(=O)OCCn1c(C)nc2cc(Cl)c(Cl)cc21
inactive: [1] 33.1% | [2] 5.45% | [3] 16.3% | [4] 31.9% | [5] 23.7% | [6] 36.2%

CCCCCCCCCCCCCBr
inactive: [1] 29.8% | [2] -0.95% | [3] 13.2% | [4] 19.9% | [5] 18.1% | [6] 15.8%

CCNc1ncnc2c1cnn2C1CCCCC1
inactive: [1] 5.3% | [2] -7.15% | [3] -5.85% | [4] -35.9% | [5] 0.5% | [6] -2.5%

CCO/C=N/n1c(C(=O)NCCCOC)nc2ccccc2c1=O
inactive: [1] -6.25% | [2] -20.3% | [3] 7.4% | [4] -5.6% | [5] 4.9% | [6] 1.75%

COc1ccc(C(C)(C)c2ccccc2)cc1
inactive: [1] -20.1% | [2] -45.1% | [3] -13.4% | [4] -19.9% | [5] -24.6% | [6] -18.6%

CC1(C)CN(CCC#N)C(c2ccc([N+](=O)[O-])cc2)O1 (configuration not stated)
inactive: [1] 2.95% | [2] 3.3% | [3] 8.1% | [4] -9.4% | [5] 14% | [6] -14.8%

Cc1cc2c(=O)cc(-c3ccc(C(=O)O)cc3)oc2c(C(N)=O)c1C
inactive: [1] 4.15% | [2] 14.9% | [3] 23.6% | [4] 23.4% | [5] 11.2% | [6] 12.9%

CC(C)(C)NC(=O)c1cccc(C(=O)NC(C)(C)C)n1
inactive: [1] 3.3% | [2] -8% | [3] -0.3% | [4] -7.9% | [5] -13.3% | [6] -16.4%

CC(CCc1cccc2ccccc12)C(=O)O (configuration not stated)
inactive: [1] 29.6% | [2] 30.4% | [3] 28.9% | [4] 26.1% | [5] 30.3% | [6] 43.3%

CC1(C)C(=O)CC1C(=O)O (configuration not stated)
inactive: [1] 4.55% | [2] -0.25% | [3] -0.45% | [4] 12.3% | [5] 7.5% | [6] 8.75%

CSc1ccc(NC(=O)N(Cc2ccccc2)c2ccccc2)cc1
inactive: [1] 3.75% | [2] 16.9% | [3] 11.9% | [4] -6.4% | [5] 19.2% | [6] 13.8%

O=C1S/C(=C2\C(=O)N(CN3CCCCC3)c3ccccc32)C(=O)N1CN1CCCCC1
inactive: [1] 26.6% | [2] -13.1% | [3] -3.85% | [4] 4.65% | [5] -1.1% | [6] 31.1%

O=C1CCC2c3ccccc3C(=O)C2C1 (configuration not stated)
inactive: [1] 6.7% | [2] 4.2% | [3] -1.45% | [4] -19.1% | [5] -14.1% | [6] 9.3%

CCCC(CCc1ccccc1)C(N)=O (configuration not stated)
inactive: [1] 1.4% | [2] -5.7% | [3] 9.15% | [4] -7.35% | [5] 10.8% | [6] -1.9%

C(=N/N=C(/C(=N/N=C/c1ccccc1)c1ccccc1)c1ccccc1)\c1ccccc1
inactive: [1] 26.6% | [2] 5% | [3] 33.3% | [4] 8.4% | [5] 11.9% | [6] 5.45%

CCCCC1(CCBr)C(=O)NC(=Nc2ccccc2)NC1=O (configuration not stated)
inactive: [1] 1.85% | [2] -5.35% | [3] 10.3% | [4] -41.8% | [5] 2.95% | [6] -13.9%

COc1ccc(CC2Cc3ccccc3CC(=O)N2)cc1OC (configuration not stated)
inactive: [1] 36.5% | [2] -54.3% | [3] -4.4% | [4] 3.65% | [5] 25.6% | [6] -38.1%

O=C1C=C(Nc2ccc(Cl)cc2Cl)c2ccccc2C1=O
inactive: [1] 30.2% | [2] 17.7% | [3] 17.2% | [4] 29% | [5] 27.9% | [6] 37.5%

N#Cc1c(O)c(C=O)c(=O)n2c1[nH]c1ccccc12
inactive: [1] -30.6% | [2] -45.5% | [3] -21.7% | [4] -8.15% | [5] 4.05% | [6] -0.05%

C[Si](C)(C)C#CC(O)CS(=O)c1ccccc1 (configuration not stated)
inactive: [1] -19.5% | [2] -19.4% | [3] -13.3% | [4] -3.7% | [5] -6.45% | [6] -17.1%

CCCCCCCCCCOC(=O)c1ccccc1O
inactive: [1] -4.95% | [2] -7.15% | [3] 3.1% | [4] -111% | [5] 4.4% | [6] -10.4%

O=C1CCCCCCCCCCOCCCCO1
inactive: [1] -2.4% | [2] 2.9% | [3] 14.8% | [4] 24.1% | [5] 27.7% | [6] -13.4%

Clc1ccc(C2ON=C(c3ccccc3)N2C23CC4CC(CC(C4)C2)C3)c(Cl)c1 (configuration not stated)
inactive: [1] -18.9% | [2] -26.4% | [3] -12.4% | [4] -48.6% | [5] -21.4% | [6] -21.5%

CC1(C(=O)O)CCCC2(C)C3=CC(=O)CCC3=CCC12 (configuration not stated)
inactive: [1] -3.7% | [2] 18.1% | [3] 8.7% | [4] 2.95% | [5] 24.7% | [6] 4.5%

O=C(Oc1ccccc1)C(c1ccccc1)c1ccccc1
inactive: [1] -9.95% | [2] 0.7% | [3] 7.95% | [4] -59.7% | [5] 16.7% | [6] -10.5%

O=C(NCCCN1CCN(CCCNC(=O)Nc2ccc(Br)cc2)CC1)Nc1ccc(Br)cc1
inactive: [1] 27.7% | [2] 10.8% | [3] 38.4% | [4] 12.2% | [5] -1.5% | [6] 23.4%

CC1=CCCC(C)(C)C1/C=C/C(=O)O (configuration not stated)
inactive: [1] 8.45% | [2] -7.35% | [3] -8.75% | [4] -36.3% | [5] -18.1% | [6] -9.2%
